From PubChem
FLuc counter – qHTS profiling assay for firefly luciferase inhibitor/activator using purifed enzyme and Km concentrations of substrates (counterscreen for miR-21 project) | Potency, µM (highest dose often 57.5 µM), for the others: top-dose activity change, negative = inhibition, hits mostly inhibitors | purified FLuc, Km substrates, luminescence inhibition | AID 588342, 2011 | Luciferin 4-monooxygenase (Photinus pyralis), P08659 | actives 6.9% (n = 360,000);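 also: plate controls were vehicle for no effect and reference inhibitor for full effect; nearly all actives have a fitted effect of over 55% in size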
Target sequence (P08659 whole entry, looked up): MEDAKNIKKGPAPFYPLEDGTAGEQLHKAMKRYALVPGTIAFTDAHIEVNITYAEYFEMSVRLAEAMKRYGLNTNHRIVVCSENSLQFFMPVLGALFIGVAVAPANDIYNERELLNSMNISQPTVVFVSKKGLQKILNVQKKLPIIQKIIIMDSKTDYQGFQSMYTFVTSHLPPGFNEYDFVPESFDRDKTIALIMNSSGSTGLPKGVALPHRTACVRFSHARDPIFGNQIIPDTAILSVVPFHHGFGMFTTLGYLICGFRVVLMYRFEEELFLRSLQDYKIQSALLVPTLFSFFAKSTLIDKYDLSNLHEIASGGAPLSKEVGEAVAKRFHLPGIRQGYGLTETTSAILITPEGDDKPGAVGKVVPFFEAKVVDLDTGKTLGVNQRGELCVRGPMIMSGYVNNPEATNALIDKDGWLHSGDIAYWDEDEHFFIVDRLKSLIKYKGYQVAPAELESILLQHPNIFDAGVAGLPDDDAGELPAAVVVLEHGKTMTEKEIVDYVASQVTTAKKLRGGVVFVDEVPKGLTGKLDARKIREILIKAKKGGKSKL
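Purified P. pyralis luciferase (10nM final) with 10uM D-luciferin and 10uM ATP (Km levels) in 50mM Tris acetate pH 7.5, 10mM Mg acetate, 0.01% Tween-20, 0.05% BSA; qHTS 6-point titration, ~60 µM downward; luminescence read.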
Rab9 prom act – qHTS Assay for Rab9 Promoter Activators; actives 2.8% (n = 320,000); AID 485297, 2010; Potency, µM (top dose mostly 9.22 µM), for the others: at the highest dose activation, negative = inhibition, most hits filed as activators; Huh7 Rab9 promoter-luciferase reporter, luminescence, 24 h; also: % of control where 0% means no effect; nearly all actives have a fitted effect of over 60% in size
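Promoter activation is measured as luciferase luminescence in Huh7 cells stably transfected with a Rab9 promoter–luciferase construct, following 24 h compound exposure at 37 °C and 10 min reagent incubation at ambient temperature.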
NPC1 prom act – qHTS Assay for NPC1 Promoter Activators | Huh7 NPC1 promoter luciferase reporter, 24 h | Potency, µM (top dose mostly 9.22 µM), inactives show top-dose activation, hits mostly activators | actives 2.4% (n = 320,000) | AID 485313, 2010; also: % of control where 0% means no effect; nearly all actives have a fitted effect of over 60% in size
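Cells: Huh7 expressing luciferase under the NPC1 promoter, 1500/well. Seeded 2 h, compound added, incubated 24 h at 37 °C. Luciferase reagent, 10 min ambient, then luminescence.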
SMN2 splice enh – qHTS Assay for Enhancers of SMN2 Splice Variant Expression | HEK293 SMN2-luciferase splicing reporter, luminescence, 30-36 h | AID 1458, 2008 | Potency, µM (top dose mostly 46.1 µM), without a hit: at the top dose activity change, positive = activation, actives largely listed as activators | actives 2.8% (n = 210,000); also: % of control where 0% means no effect; nearly all actives have a fitted effect of over 55% in size
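qHTS luciferase splicing reporter: luminescence rises when SMN2 exon 7 is included in transfected HEK293 cells. Compound exposure lasted 30-36 h at 37C, with 4.5 mM final sodium butyrate as control, followed by a ONE-Glo read.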
ELG1 genotox – qHTS screen for small molecules that induce genotoxicity in human embryonic kidney (HEK293T) cells expressing luciferase-tagged ELG1. HEK293T ELG1-luciferase reporter, luminescence, 16 h. Potency, µM (highest dose often 46 µM), for the others: at the top dose activity change, positive = activation, actives largely listed as activators. actives 1.3% (n = 330,000). AID 504466, 2011; also: % of control where 0% means no effect; nearly all actives have a fitted effect of over 60% in size
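Step 1: seed 2,000 HEK293T ELG1-luciferase cells per well. Step 2: add compound or DMSO, incubate 16 hr at 37 °C. Step 3: ONE-Glo, 30 min at room temperature, read luminescence.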
The depositor's hits bear a star; ? = inconclusive; / = no result given; [ ] = another dose, or the depositor's remark. This is a sample that favours compounds with a hit; in the whole collection about 7.4% have one here. Calls follow the shape of the dose curve; as a rule, active = well fitted curve in the direction sought with a large enough effect; inconclusive = small, poorly fitted or top-dose-only effect, or another doubt; inactive = no such curve, though single readings can be large; an effect the other way counts as inactive or inconclusive. Potency is read from the fitted curve at half-maximal effect.

SMILES	FLuc counter	Rab9 prom act	NPC1 prom act	SMN2 splice enh	ELG1 genotox
O=C1CCC[C@H]1C(=O)Nc1ccc2ccccc2c1	/	/	/	-1%[9.22 µM]	/
O=C(Nc1ccccc1Cl)C(=O)c1cn(CC(=O)N2CCOCC2)c2ccccc12	0.38µM*	2.5µM*	3.5µM*	/	?
C/C=C\C=C/C(=O)Nc1cccc(C2=NOC3(C2)C[C@@H](C(N)=O)N(C(=O)C2(C)CC2)C3)c1 (stereo partly specified)	15µM*	4%	5%	/	7%
COc1cc(OC)cc(C(=O)NCC(=O)Nc2ccc(-c3ccccc3)cc2)c1	15µM*	28%	-6%	/	?
COc1cc(OC)cc(C(=O)NCCC(=O)NCCc2ccc(OC)c(OC)c2)c1	-2%	6%	0%	0%	2%
C=CCSc1nnc(-c2ccc(Cl)cc2Cl)o1	1.3µM*	0.45µM*	0.71µM*	?	?
Cc1cc2oc(C(=O)Nc3nonc3C)c(C)c2cc1Cl	-6%	3.5µM*	?	/	?
C/C(=N\NC(=O)c1csc(C)c1C)c1ccco1	7.6µM*	2.2µM*	4µM*	11µM*	6.5µM*
Cc1ccccc1OCC(=O)Nc1nnc(-c2ccco2)s1	-2%	-2%	-1%	/	2%
COC(=O)c1ccc(-c2noc(CN(C)CC3CCCCO3)n2)cc1 (stereo unspecified)	-4%	29%	7%	10µM*	5%
CCOC(=O)c1cccc(NC(=O)CCc2nnc3ccc(N4CCCCC4)nn23)c1	2%	-3%	-2%	/	0%
COc1ccc(/C=N/NC(=O)c2ccc3nc[nH]c3c2)c(OC)c1OC	-20%	-1%	-5%	/	-4%
CN(C)c1ccc(-c2nnc(SCC3CCCO3)n2C)cc1 (stereo unspecified)	?	3.2µM*	?	/	?
Cc1ccc2sc(-c3ccc(N)cc3)nc2c1	0.17µM*	/	/	0.63µM*	/
CCn1c(=O)n(CC)c2cc(N3CCCCC3)c(NC(=O)Nc3cc(Cl)ccc3OC)cc21	-5%	/	/	/	/
COc1ccccc1C(=O)N(C)c1nnc(-c2ccccc2)s1	19µM*	?	3.5µM*	/	5%
CCN(Cc1cc(Cl)cc(C)c1O)Cc1c(O)ccc2ccccc12	/	/	/	-17%[9.22 µM]	/
Cc1ccn2c(Nc3ccc4c(c3)OCO4)c(-c3ccc(C)o3)nc2c1	24µM*	/	/	1%	/
COc1ccc(-c2nc3sc(CCNC(=O)c4ccc(Br)o4)c(C)n3n2)cc1	11µM*	/	/	/	/
COc1ccccc1/C=N/OC(=O)c1ccc(F)cc1	3.4µM*	1%	3%	/	3%
N#C/C(=C\c1ccc(OC(=O)c2ccc(Br)s2)cc1)c1nc2ccccc2[nH]1	-4%	?	?	13µM*	18%
CCOC(=O)c1cc(-c2ccccc2)n(CCC(=O)NC2CCCCC2)c1C	-9%	/	/	/	/
O=C(NCCSC1CCCCC1)c1ccccc1	?	?	29%	?	?
CCC(Sc1nnc2c(n1)[nH]c1ccccc12)C(=O)Nc1nnc(C(C)C)s1 (stereo unspecified)	?	/	/	-1%	/
O=C(/C=C/c1cc2ccccc2o1)c1ccccc1O	2.4µM*	?	?	/	?
SMILES	FLuc counter	Rab9 prom act	NPC1 prom act	SMN2 splice enh	ELG1 genotox
Cn1c(CN2CCCC(C(=O)c3ccc4c(c3)OCO4)C2)nc2ccccc21 (stereo unspecified)	-10%	8%	-11%	/	0%
Cc1nnc(SCc2nc3ccccc3[nH]2)s1	3%	-2%	0%	9%	5%
COc1ccc(C(=O)Cc2nnc(C)s2)cc1	19µM*	?	?	?	?
COC(=O)C(C)Oc1ccc(Cc2ncc(C(F)(F)F)cc2Cl)cc1 (stereo unspecified)	-1%	-2%[1.84 µM]	-7%	/	0%
COc1cccc(C(=O)O/N=C(\N)c2ccccn2)c1	0.076µM*	3.2µM*	2.5µM*	/	?
O=[N+]([O-])c1ccc(N2CCN(c3ccccn3)CC2)c(Cl)c1	?	20%	15%	/	8%
COc1ccccc1/C=N/OCc1cc(C(C)=O)ccc1OC	-7%	-1%[1.84 µM]	-3%	/	3%
Nn1c(SCc2cccc(Br)c2)nnc1-c1cccnc1	5%	3%	-5%	/	0%
COc1cc(OC)cc(C(=O)Nc2ccccc2-c2nc3ccccc3s2)c1	-4%	/	/	-13%	/
COc1cc(/C=N/Nc2ccccc2C(F)(F)F)ccc1O	13µM*	?	10%	/	18%
Cc1ccc(-c2cc(-c3n[nH]c(=S)n3C)c3ccccc3n2)cc1	11µM*	-8%	-1%	19%	4%
COc1ccc(C(=O)OCC(=O)c2ccc(C3CCCCC3)cc2)cc1	-13%	-24%	-11%	-85%	6.5µM*
Cc1ccc(NC(=O)CCn2cnc3cc(C)c(C)cc32)cc1	-11%	-1%	-1%	-5%	-2%
CN1N=C2c3ccccc3CCC2C1c1ccc(F)cc1 (stereo unspecified)	?	2.5µM*	?	/	17%
Cc1nnc(NC2=NCCC2)o1	0%	-6%	-3%	?	1%
CCC(=O)N1c2ccc(S(=O)(=O)NCc3ccc(F)cc3)cc2CC1C (stereo unspecified)	5%	/	/	-50%	/
COc1ccccc1N(C)S(=O)(=O)c1ccc(C(=O)Nc2cc(F)ccc2C)cc1	/	/	/	/	-7%
COc1ccc(OC)c(CCNC(=O)CCc2nnc3ccc(N4CCOCC4)nn23)c1	2%	-2%	-6%	/	-2%
CCN(C(=O)CSc1nc2ccccc2c(=O)n1C(C)COC)C1CCS(=O)(=O)C1 (stereo unspecified)	0%	4%	-4%	8%	-4%
COCCCNc1c2c3c(cccc3[nH]c1=O)C(=O)c1ccccc1-2	-5%	-7%	-1%	5%	-2%
CC(=O)Nc1ccc(NC(=S)NC(=O)/C=C/c2ccco2)cc1	-1%	4%	1%	/	-2%
O=C(O)c1nc(N2CCCC2)ncc1Cl	5%	-3%	15%	-1%	9%
Cc1ccc(-n2ncc3c(NCCO)ncnc32)cc1Cl	6µM*	/	/	/	/
